High-throughput results from PubChem BioAssay.
Only some compounds are listed: those with a hit (about 8% of all), similar ones and a draw of the others.
Marburg entry inh: Marburg virus entry inhibition. Marburg virus pseudotyped entry inhibition, cell reporter. Potency, µM (highest dose often 37.8 µM), usual class: inhibitors. actives 1.8% (n = 300,000). AID 540276; calls by dose curve; tested in HEK293 cells
FMDV antiviral: antivirals against foot and mouth disease virus; FMDV antiviral cell-based qHTS; Potency, µM (doses to about 57.9 µM), usual class: inhibitors; actives 1.2% (n = 410,000); AID 1159524; calls by dose curve; tested in HEK293T cells; note: read-out not given here; nearly all actives have a fitted effect of over 45% in size
LASV entry inh: blocks Lassa virus binding to or entry into cells; Lassa virus pseudotype entry inhibition, cell reporter; Potency, µM (highest dose often 37.9 µM), hits mostly inhibitors; actives 1.2% (n = 300,000); AID 540256; calls by dose curve; tested in HEK293 cells; note: nearly all actives have a fitted effect of over 50% in size
HCV inhibitor: blocks hepatitis C virus; Huh7.5.1 HCVcc-Cre infection, luciferase reporter, 44 h; Potency, µM (titrated, usually from 41.8 µM), actives largely listed as inhibitors; actives 3.4% (n = 340,000); active = well fitted inhibition curve with a large enough effect; inconclusive = small, poorly fitted or top-dose-only effect, or another doubt; inactive = no such curve, though single readings can be large or run the other way
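HCVcc-Cre virus at an moi near 0.5 was added right after compound to cells cultured 4 h from seeding (1,000 cells/well). Luciferase activity was determined 44 h later, 15 min after substrate addition at RT.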
HCMV antiviral: human cytomegalovirus inhibition; activity change, negative = inhibition, % at 57.5 µM; HFF cells, HCMV-luciferase reporter, 72 h; stronger effect = lower value; actives 4.5% (n = 410,000); in the data active = activity change below about -60%; inconclusive = no clear call, values can overlap the other calls; inactive = above about -39%
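Inhibition of viral replication was scored as loss of reporter luminescence in HFFs infected with HCMV-luciferase (MOI 1 PFU/cell) for 72 h; compounds tested at 2 doses, normalized to buffer and Salinomycin controls.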
SARS PLP yeast: blocks SARS-CoV papain-like protease in a yeast assay; S. cerevisiae expressing SARS-CoV PLpro, growth rescue; Potency, µM (top dose mostly 32.9 µM), actives largely listed as activators; actives 0.19% (n = 330,000); calls by dose curve; note: nearly all actives have a fitted effect of over 55% in size
Of the large screens only hits and unclear results are named; the others gave an inactive call.

COc1cc(OC)cc(C(=O)NNC(=O)c2ccccn2)c1	Marburg entry inh inconclusive, LASV entry inh inconclusive, HCV inhibitor inconclusive, HCMV antiviral -98
Clc1cccc(N2CCN(c3ncnc4c3nc3n4CCCCC3)CC2)c1	Marburg entry inh 2.82µM, FMDV antiviral 11.2µM, LASV entry inh inconclusive, HCMV antiviral -73.1 (no result: HCV inhibitor, SARS PLP yeast)
O=Cc1cc2ccccc2nc1SCc1ccc(Cl)c(Cl)c1	Marburg entry inh 2.24µM, FMDV antiviral inconclusive, LASV entry inh inconclusive, HCMV antiviral -91.6
CC(C)C/C(=N/O)c1cn(C)c2ccccc12	Marburg entry inh inconclusive, LASV entry inh 1.12µM
CN1CCN(C2=Nc3ccccc3Oc3ccc(Cl)cc32)CC1	Marburg entry inh 12µM
COc1ccc(-c2nc3c(Cl)cc(C(F)(F)F)cn3c2Cc2ccsc2)cc1OC	none (no result: Marburg entry inh, LASV entry inh, HCV inhibitor, SARS PLP yeast)
COc1ccc2oc(C(=O)NCC(c3ccco3)N(C)C)c(C)c2c1 (stereo unspecified)	none
CCCOc1ccc(-c2nc3ccc(Br)cc3c(=O)o2)cc1	none (no result: Marburg entry inh, HCV inhibitor, SARS PLP yeast)
CCOc1ccc(NC(=O)CN(C)C(=O)c2cc([N+](=O)[O-])ccc2N2CCOCC2)cc1OCC	none (no result: SARS PLP yeast)
COc1ccc(C(=O)Nc2ccccc2N2CCN(C(=O)c3ccccc3)CC2)cc1Br	Marburg entry inh inconclusive, LASV entry inh inconclusive, HCV inhibitor 10µM
COc1ccc(C(=O)NCCNC(C)=O)cc1S(=O)(=O)NCc1ccc(Cl)cc1	none
Cc1c(-c2ccccc2)nc2ccccc2c1C(=O)Oc1ccc([N+](=O)[O-])cc1	Marburg entry inh inconclusive, FMDV antiviral inconclusive, LASV entry inh inconclusive, HCV inhibitor inconclusive, HCMV antiviral -76
Cc1nn(-c2ccc(F)cc2)c2sc(C(=O)N3CCCCCC3)cc12	HCV inhibitor 14µM
COC(=O)c1c(OCc2ccccc2)cc(=O)n2c1CCN(Cc1cccc(C)n1)CC2	none (no result: Marburg entry inh, LASV entry inh, HCV inhibitor, HCMV antiviral, SARS PLP yeast)
FC(F)(F)c1nc2nc(Cl)c(Cl)nc2[nH]1	none (no result: Marburg entry inh, LASV entry inh, HCV inhibitor, SARS PLP yeast)
Oc1ccccc1C(Nc1nccs1)c1ccc2cccnc2c1O (stereo unspecified)	Marburg entry inh 11.6µM, LASV entry inh 7.3µM, HCV inhibitor 4.47µM, HCMV antiviral -93.4
O=C(/C=C/c1ccc(Cl)cc1Cl)NC(=S)Nc1ccc(CN2CCOCC2)cc1	Marburg entry inh inconclusive
O=c1cc(O)cc(/C=C\c2ccc(O)c(O)c2)o1	none (no result: FMDV antiviral, LASV entry inh, HCV inhibitor, HCMV antiviral, SARS PLP yeast)
CC(=O)c1ccc(Nc2cc(C)nc3nc(Cc4ccc(Cl)cc4)nn23)cc1	FMDV antiviral inconclusive (no result: HCV inhibitor, SARS PLP yeast)
CCn1c(=O)c2cc(C(=O)N(C)c3cc(Cl)c(OC)cc3OC)sc2c2ccccc21	none (no result: HCV inhibitor, SARS PLP yeast)
CN(CCNC(=O)C1CC(=O)N(c2ccc(F)c(Cl)c2)C1)Cc1ccccc1 (stereo unspecified)	HCMV antiviral -67.3 (no result: FMDV antiviral)
CCc1c(-c2ccc(Cl)cc2)ncn1CCc1ccccc1OC	none (no result: Marburg entry inh, FMDV antiviral, LASV entry inh, HCV inhibitor, SARS PLP yeast)
Cc1c(C(=O)N/N=C/c2c(O)ccc3ccccc23)nnn1-c1nonc1N	Marburg entry inh inconclusive, LASV entry inh inconclusive, HCV inhibitor inconclusive, HCMV antiviral -98
COc1cc2nc(CN3CC=C(c4ccccc4)CC3)[nH]c(=O)c2cc1OC	LASV entry inh inconclusive, HCV inhibitor 3.5µM, HCMV antiviral -99 (no result: SARS PLP yeast)
CCOc1ccc(-c2ccc(SC)nn2)cc1	Marburg entry inh 1.3µM, LASV entry inh 2.8µM
Cc1ccc(N2CCN(CC(O)COc3cccc(C)c3)CC2)cc1 (stereo unspecified)	HCMV antiviral -61.6 (no result: Marburg entry inh, LASV entry inh)
Cc1ccc(Sc2ccc(NC(=O)CCl)cc2)cc1C	Marburg entry inh inconclusive, FMDV antiviral 28µM, LASV entry inh inconclusive, HCV inhibitor inconclusive
CC(C1CC2CCC1C2)n1c(COc2ccccc2F)nnc1SCC(N)=O (stereo unspecified)	Marburg entry inh inconclusive
CCN(CC)CCC(=O)N1c2ccccc2Sc2ccc(Cl)cc21	HCV inhibitor inconclusive, HCMV antiviral inconclusive (no result: Marburg entry inh, LASV entry inh, SARS PLP yeast)
O=C(CSc1nnc(-c2ccccc2)o1)c1cccc([N+](=O)[O-])c1	none (no result: HCV inhibitor, SARS PLP yeast)
CCOc1ccc(-c2cc(NC(=O)c3cccc(Cl)c3)c(C(=O)OC)s2)cc1	none (no result: HCV inhibitor, SARS PLP yeast)
COc1ccc(N(CC(O)Cn2nnc3ccccc32)S(=O)(=O)c2ccc(C)cc2)cc1 (stereo unspecified)	Marburg entry inh inconclusive, HCMV antiviral -62 (no result: FMDV antiviral)
CCOC(=O)C1CCN(C(=O)Cn2c(=O)oc3cc(S(=O)(=O)N4CCC(C)CC4)ccc32)CC1	none (no result: HCV inhibitor, SARS PLP yeast)
Cc1ccccc1-c1nc(CN2CCC(C(=O)NCCN3CCOCC3)CC2)c(C)o1	Marburg entry inh inconclusive
COc1ccc(-n2ncc(C(=O)N3CCN(C4CCCCC4)CC3)c2C2CCN(C(=O)OC(C)(C)C)CC2)cc1	LASV entry inh inconclusive, HCMV antiviral inconclusive (no result: Marburg entry inh, HCV inhibitor, SARS PLP yeast)
COc1ccccc1NC(=O)C1CCCN(S(=O)(=O)c2cnc[nH]2)C1 (stereo unspecified)	none (no result: Marburg entry inh, LASV entry inh)
O=C(Nc1ccc(CN2CCOCC2)cc1)c1ccc(-c2cccc(Cl)c2)o1	Marburg entry inh inconclusive, FMDV antiviral 35µM, HCV inhibitor inconclusive, HCMV antiviral -86
Cc1oc(-c2ccc(Cl)cc2)nc1CN1CCCC(C(=O)NCc2cccnc2)C1 (stereo unspecified)	FMDV antiviral inconclusive, HCV inhibitor 1µM, HCMV antiviral -84
CC1CCN(S(=O)(=O)c2cc(C(=O)NC3(C)CCS(=O)(=O)C3)ccc2Br)CC1 (stereo unspecified)	HCMV antiviral -61 (no result: Marburg entry inh, LASV entry inh)
O=C(Cn1cnc2cc([N+](=O)[O-])ccc2c1=O)Nc1cccc(S(=O)(=O)N2CCCCC2)c1	FMDV antiviral inconclusive, HCV inhibitor 5.6µM, HCMV antiviral inconclusive (no result: Marburg entry inh, LASV entry inh, SARS PLP yeast)
O=S(=O)(c1ccc(OCC2CO2)cc1)c1ccc(OCC2CO2)cc1 (stereo unspecified)	HCMV antiviral -68 (no result: Marburg entry inh, LASV entry inh)
CCc1cc(C(=O)N2CCCC(C(=O)c3ccc(Oc4ccccc4)cc3)C2)n(C)n1 (stereo unspecified)	Marburg entry inh 11µM, FMDV antiviral inconclusive, HCV inhibitor inconclusive, HCMV antiviral inconclusive
CCCCCC(C)NC(=S)NC(=O)c1cc(S(=O)(=O)N2CCOCC2)ccc1C (stereo unspecified)	Marburg entry inh inconclusive, FMDV antiviral inconclusive, LASV entry inh inconclusive, HCV inhibitor inconclusive, HCMV antiviral -62
CCOC(=O)C1=C(C)N=c2s/c(=C\c3ccc(OCC(=O)O)cc3)c(=O)n2C1c1ccc(OC(C)C)cc1 (stereo unspecified)	Marburg entry inh inconclusive, FMDV antiviral 40µM
O=C1CCN(CCc2ccccc2)CCN1CCSc1ccc(Br)cc1	none (no result: Marburg entry inh, LASV entry inh)
